Activity calls are given as the source filed them. No rule for the calls is given here.
Experiment: protection of cells from dengue-induced CPE – secondary screen, flavivirus guanylyltransferase probe project (AID 624071)
Conditions: Dengue virus CPE inhibition assay, cell viability; series mostly up to 100 µM
With Cc1ccc(S(=O)(=O)Nc2cc(SCC(=O)O)c(O)c3ccccc23)cc1 the outcome was “inactive”.
For O=S(=O)(Nc1cc(SCc2ccccc2)c(O)c2ccccc12)c1ccc(Cl)cc1, the outcome was “inactive”.
For O=[N+]([O-])c1cccc(S(=O)(=O)Nc2cc(Sc3nc4ccccc4s3)c(O)c3ccccc23)c1, the outcome was “inactive”.
In the case of Cn1c(=O)c2[nH]c(-c3ccc(Cl)cc3)c(O)c2n(C)c1=O, the outcome is reported as “inactive”.
With Cc1cc(F)ccc1S(=O)(=O)Nc1cc(SCC(=O)O)c(O)c2ccccc12 the outcome was “inactive”.
For O=[N+]([O-])c1cccc(S(=O)(=O)Nc2cc(SCc3ccccc3)c(O)c3ccccc23)c1, the outcome was “inactive”.
In the case of Cc1cc(C)c(S(=O)(=O)Nc2cc(SCC(=O)O)c(O)c3ccccc23)c(C)c1, the outcome is reported as “inactive”.
With Cc1ccc(S(=O)(=O)Nc2cc(Sc3nc(C)cc(C)n3)c(O)c3ccccc23)cc1 the outcome was “inactive”.
With O=S(=O)(Nc1cc(Cl)c(O)c2ccccc12)c1ccc(F)cc1 the outcome was “inactive”.
With O=S(=O)(Nc1cc(Sc2ncn[nH]2)c(O)c2ccccc12)c1ccc(F)cc1 the outcome was “inactive”.
In the case of O=C(O)CSc1cc(NS(=O)(=O)c2cccc([N+](=O)[O-])c2)c2ccccc2c1O, the outcome is reported as “inactive”.
In the case of O=C(O)CSc1cc(NS(=O)(=O)c2ccc(Br)cc2)c2ccccc2c1O, the outcome is reported as “inactive”.
With COc1ccc(OC)c(S(=O)(=O)Nc2cc(SCC(=O)O)c(O)c3ccccc23)c1 the outcome was “inactive”.
In the case of O=S(=O)(Nc1cc(Sc2ccccc2)c(O)c2ccccc12)c1ccc(F)cc1, the outcome is reported as “inactive”.
For O=C(O)CSc1cc(NS(=O)(=O)c2ccc(F)cc2)c2ccccc2c1O, the outcome was “inactive”.
In the case of Cn1c(=O)c2[nH]c(-c3ccccc3)c(O)c2n(C)c1=O, the outcome is reported as “inactive”.
With O=C(O)CSc1cc(NS(=O)(=O)c2ccc(Cl)cc2)c2ccccc2c1O the outcome was “inactive”.
In the case of O=C(O)CSc1cc(NS(=O)(=O)c2cccc3cccnc23)c2ccccc2c1O, the outcome is reported as “inactive”.

Source: PubChem BioAssay AID624071 (Southern Research Specialized Biocontainment Screening …, 2012)
